Measurements: paper PMC4336329 (PLoS ONE, 2015)
Among all 310,000 compounds or so, about 2,200 (0.71%) showed an effect of 50% or more. Effects have a minus sign here. The sample holds strong results, similar compounds and a random draw of the others, so the mix is not that of the screen.

What follows are molecules tested against human ether-à-go-go-related gene (hERG) potassium channel (human, UniProt Q12809) (assay: primary screen, population patch clamp on CHO cells stably expressing hERG; higher = less effect of the substance).
Chain of human ether-à-go-go-related gene (hERG) potassium channel (Q12809 whole entry, looked up): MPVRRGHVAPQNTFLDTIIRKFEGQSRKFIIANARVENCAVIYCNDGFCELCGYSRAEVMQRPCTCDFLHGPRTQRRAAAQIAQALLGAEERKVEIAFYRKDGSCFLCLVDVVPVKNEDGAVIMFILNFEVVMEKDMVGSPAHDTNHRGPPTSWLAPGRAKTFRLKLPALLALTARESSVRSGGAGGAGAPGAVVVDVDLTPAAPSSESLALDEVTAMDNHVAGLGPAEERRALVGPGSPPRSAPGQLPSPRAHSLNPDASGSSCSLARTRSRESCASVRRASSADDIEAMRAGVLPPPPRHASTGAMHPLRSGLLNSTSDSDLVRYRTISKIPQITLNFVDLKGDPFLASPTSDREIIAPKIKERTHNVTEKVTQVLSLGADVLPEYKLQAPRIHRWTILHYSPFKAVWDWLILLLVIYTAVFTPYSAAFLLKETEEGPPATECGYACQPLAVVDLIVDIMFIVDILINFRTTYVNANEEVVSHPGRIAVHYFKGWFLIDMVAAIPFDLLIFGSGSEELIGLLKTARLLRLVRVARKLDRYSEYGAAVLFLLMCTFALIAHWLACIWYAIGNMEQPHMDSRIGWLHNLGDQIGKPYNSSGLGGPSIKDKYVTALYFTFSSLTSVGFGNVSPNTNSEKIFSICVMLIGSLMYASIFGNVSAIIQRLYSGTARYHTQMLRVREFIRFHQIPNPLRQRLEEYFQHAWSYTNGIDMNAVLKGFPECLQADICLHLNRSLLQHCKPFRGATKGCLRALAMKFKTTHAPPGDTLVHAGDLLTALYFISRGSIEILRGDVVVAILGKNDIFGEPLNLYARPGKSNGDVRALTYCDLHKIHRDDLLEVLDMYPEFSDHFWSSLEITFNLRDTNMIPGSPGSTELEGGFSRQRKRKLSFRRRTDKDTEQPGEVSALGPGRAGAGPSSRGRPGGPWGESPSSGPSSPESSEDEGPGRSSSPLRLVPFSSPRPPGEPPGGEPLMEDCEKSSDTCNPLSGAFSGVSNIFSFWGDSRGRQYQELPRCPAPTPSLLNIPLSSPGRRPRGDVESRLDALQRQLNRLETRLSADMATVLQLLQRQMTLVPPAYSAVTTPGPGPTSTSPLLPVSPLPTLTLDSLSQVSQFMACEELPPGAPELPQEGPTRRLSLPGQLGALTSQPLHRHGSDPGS

Compared with `CCCCn1c(N)c(N(CCOC)C(=O)CN2CC=C(c3ccccc3)CC2)c(=O)[nH]c1=O`, `Cn1c(=O)c2c(ncn2CC(=O)N2CCN(c3ccccc3)CC2)n(C)c1=O` is lower in “hERG current change (%, negative = inhibition) at 1uM” value: 10.3% for the first, 8.13% for the second.

Compared with `O=C(Cn1nnc(-c2ccc(Cl)cc2)n1)NC1CCS(=O)(=O)C1` (centres unmarked), `CC1CCc2nc3ccccc3c(C(=O)OCC(=O)NC3CCS(=O)(=O)C3)c2C1` (centres unmarked) is higher in “hERG current change (%, negative = inhibition) at 1uM” value: 0.0052% for the first, 13% for the second.

Going from `Cc1ccc(Cn2c(N)c(S(=O)(=O)c3cccs3)c3nc4ccccc4nc32)cc1` to `Cc1ccc(Cn2cnc3ccccc32)cc1`, the “hERG current change (%, negative = inhibition) at 1uM” value rises from 5.35% to 13%.

Going from `CCn1c(SCC(=O)N/N=C/c2c[nH]c3ccccc23)nnc1-c1ccc(C)cc1` to `O=C(CSc1ccc(-c2ccccc2)nn1)Nc1ccc2c(c1)OCCO2`, the “hERG current change (%, negative = inhibition) at 1uM” value falls from 9.39% to 8.92%.

Going from `O=C1c2ccccc2C(=O)C1c1ccnc2ccccc12` to `N#Cc1ccccc1CSc1ccc(-c2nc3ccccc3[nH]2)cn1`, the “hERG current change (%, negative = inhibition) at 1uM” value rises from 11.7% to 16.2%.

First: Cc1ccccc1N(CC(=O)NCc1ccc2c(c1)OCO2)C(=O)CCC(=O)Nc1ccccn1
Second: O=C(NCc1ccc2c(c1)OCO2)c1cc(-c2ccccc2Cl)on1
The “hERG current change (%, negative = inhibition) at 1uM” value of the first is lower: 6.43% for the first, 12.4% for the second.

Going from `CCC1(CC)NC(=O)N(CC(=O)Nc2ccc(S(=O)(=O)N3CCOCC3)cc2)C1=O` to `CC(=O)Nc1ccc(S(=O)(=O)Nc2ccc(S(=O)(=O)N3CCCC3)cc2)cc1`, the “hERG current change (%, negative = inhibition) at 1uM” value rises from 3.3% to 4.58%.

Compared with `CCC1CCC(N2CCN(c3ccc([N+](=O)[O-])cc3)CC2)CC1` (centres unmarked), `CC1CCC(N2CCN(c3ccc([N+](=O)[O-])cc3)CC2)CC1` (centres unmarked) is higher in “hERG current change (%, negative = inhibition) at 1uM” value: -74.5% for the first, -67.8% for the second.

Compared with `CCCN1CCC(N2CCN(c3ccc([N+](=O)[O-])cc3)CC2)CC1`, `CCN1CCC(N2CCN(c3ccc(Cl)cc3)CC2)CC1` is higher in “hERG current change (%, negative = inhibition) at 1uM” value: -62.7% for the first, 10.7% for the second.

Compared with `CCN1CCC(N2CCN(c3ccc(F)cc3)CC2)CC1`, `CCC1CCC(N2CCN(c3ccc(F)cc3)CC2)CC1` (centres unmarked) is lower in “hERG current change (%, negative = inhibition) at 1uM” value: 10.6% for the first, -2.92% for the second.

Compared with `O=[N+]([O-])c1ccc(N2CCN(c3ccc(F)cc3)CC2)cc1`, `O=[N+]([O-])c1ccc(N2CCN(c3ccccc3)CC2)cc1` is higher in “hERG current change (%, negative = inhibition) at 1uM” value: 5.71% for the first, 9.45% for the second.

Going from `O=[N+]([O-])c1ccc(N2CCN(CC3CCCCC3)CC2)cc1` to `Cn1c(=O)c2c(nc(N3CCN(c4ccc([N+](=O)[O-])cc4)CC3)n2C)n(C)c1=O`, the “hERG current change (%, negative = inhibition) at 1uM” value falls from -23% to -81.7%.

First: Cc1ccnc(N2C(=O)OC(C)(C)C2(C)O)c1 (centres unmarked)
Second: Cc1cc(OC(C)C(=O)NCc2cccnc2)c2c(C)cc(=O)oc2c1 (centres unmarked)
The “hERG current change (%, negative = inhibition) at 1uM” value of the first is lower: -0.922% for the first, 9.3% for the second.

Compared with `C=CCS(=O)(=O)N1CCCC(C(=O)c2cccc(Cl)c2)C1` (centres unmarked), `Cc1ccc(C)c(/C=C(\C(=O)O)c2ccc(S(=O)(=O)N3CCCCC3)s2)c1` is lower in “hERG current change (%, negative = inhibition) at 1uM” value: 14.2% for the first, 6.97% for the second.

Compared with `O=C(NS(=O)(=O)c1ccccc1)c1ccccc1O`, `Cc1ccccc1CNC(=O)Cc1ccccc1[N+](=O)[O-]` is lower in “hERG current change (%, negative = inhibition) at 1uM” value: 0.636% for the first, 0.014% for the second.

Going from `O=C(O)CSC1=NC(=Nc2cccc(Cl)c2)C2(CCCCC2)N1c1ccccc1` to `CCN(c1ccccc1)S(=O)(=O)c1cccc(C(=O)NCC2(N(C)C)CCCCC2)c1`, the “hERG current change (%, negative = inhibition) at 1uM” value falls from 19.9% to -11%.

First: Cc1c(C(=O)Nc2cccc([N+](=O)[O-])c2)sc2ncn(CC(=O)N3CCOCC3)c(=O)c12
Second: Cn1c(=O)c2c(ncn2CC(=O)N2CCN(c3ccc([N+](=O)[O-])cc3)CC2)n(C)c1=O
The “hERG current change (%, negative = inhibition) at 1uM” value of the first is higher: 14.1% for the first, -69.6% for the second.

Going from `CCc1nnc(NC(=O)c2ccc(-c3ccccc3F)o2)s1` to `Cc1nc(C)c(C(=O)Nc2nc3c(C)cccc3s2)o1`, the “hERG current change (%, negative = inhibition) at 1uM” value falls from 11.7% to -4.12%.

Going from `Cc1cc(N2CCN(c3ccccc3)CC2)nc(-n2nc(C)cc2C)n1` to `Cc1cc(C)n(-c2nnc(N3CCN(c4ccccc4)CC3)nn2)n1`, the “hERG current change (%, negative = inhibition) at 1uM” value rises from -51% to 4.59%.

First: Cc1cc(N2CCC(C)CC2)nc(-n2nc(C)cc2C)n1
Second: Cc1cc(C)nc(N2CCC(C(=O)NCc3ccccc3F)CC2)n1
The “hERG current change (%, negative = inhibition) at 1uM” value of the first is lower: -9.09% for the first, 1.75% for the second.

Going from `O=C(Cc1cccc(NC(=O)C2CCCN(C(=O)C3CCC3)C2)c1)Nc1cccc(C(=O)N2CCCC2)c1` (centres unmarked) to `O=C(c1ccc(S(=O)(=O)c2cccc(Cl)c2)c([N+](=O)[O-])c1)N1CCN(Cc2ccccc2)CC1`, the “hERG current change (%, negative = inhibition) at 1uM” value rises from 9.32% to 15.8%.

Compared with `COc1ccc(C(=O)N2N=C(c3cccc(NS(C)(=O)=O)c3)CC2c2cccs2)cc1` (centres unmarked), `COc1cccc(C(=O)N/N=C/c2ccc(OC3CSC3)cc2)c1` is higher in “hERG current change (%, negative = inhibition) at 1uM” value: -22.1% for the first, 12.7% for the second.

Going from `O=C(N/N=C/c1ccc(OC2CSC2)cc1)c1ccccc1` to `Cc1cccc(C(=O)N/N=C/c2ccc(OC3CSC3)cc2)c1`, the “hERG current change (%, negative = inhibition) at 1uM” value falls from -0.636% to -59.8%.

Compared with `CN(CC(=O)Nc1ccccc1C(F)(F)F)C(=O)COc1ncnc2sccc12`, `Cc1cc(C)cc(NC(=O)C(OC(=O)c2cccs2)c2ccccc2)c1` (centres unmarked) is higher in “hERG current change (%, negative = inhibition) at 1uM” value: 6.31% for the first, 16.7% for the second.

First: C=CCn1c(SCC(=O)NC(=O)NCC(C)C)nnc1C1CCCCC1
Second: CCOCCCNC(=O)CNC(=S)N(Cc1ccccc1F)C1CCCCC1
The “hERG current change (%, negative = inhibition) at 1uM” value of the first is higher: 13.9% for the first, -6.79% for the second.

First: O=C(O)CCC(=O)NCc1cn(-c2ccccc2)nc1-c1cccc(Br)c1
Second: O=C(CC(=O)N/N=C/c1ccccc1)NCc1ccccc1
The “hERG current change (%, negative = inhibition) at 1uM” value of the first is higher: 9.76% for the first, 8.85% for the second.

Going from `Cc1cccc(N2CCN(C(=O)c3cc(S(=O)(=O)N(C)C)ccc3N3CCCC3)CC2)c1C` to `CN(C)S(=O)(=O)c1ccc(N2CCCC2)c(C(=O)N2CCN(c3ccc([N+](=O)[O-])cc3)CC2)c1`, the “hERG current change (%, negative = inhibition) at 1uM” value falls from 5.76% to -84%.

Compared with `Cc1ccc(S(=O)(=O)N2CCN(C(=O)c3cc(S(=O)(=O)N(C)C)ccc3N3CCCC3)CC2)cc1`, `O=C(c1cc([N+](=O)[O-])ccc1N1CCOCC1)N1CCN(c2ccc([N+](=O)[O-])cc2)CC1` is lower in “hERG current change (%, negative = inhibition) at 1uM” value: 13.1% for the first, -74% for the second.

Compared with `O=C(c1cc([N+](=O)[O-])ccc1N1CCOCC1)N1CCN(c2ccccc2)CC1`, `O=C(c1cc([N+](=O)[O-])ccc1Cl)N1CCN(c2ccccc2)CC1` is lower in “hERG current change (%, negative = inhibition) at 1uM” value: 7.19% for the first, 4.13% for the second.

Compared with `O=C(c1cc([N+](=O)[O-])ccc1Cl)N1CCN(c2ccc(F)cc2)CC1`, `O=C(c1cc([N+](=O)[O-])ccc1Cl)N1CCN(c2ccc([N+](=O)[O-])cc2)CC1` is lower in “hERG current change (%, negative = inhibition) at 1uM” value: 0.85% for the first, -58.8% for the second.

First: O=C(c1cc([N+](=O)[O-])ccc1N1CCOCC1)N1CCOCC1
Second: COc1cc(C(=S)N2CCOCC2)ccc1OC(=O)c1ccc([N+](=O)[O-])cc1[N+](=O)[O-]
The “hERG current change (%, negative = inhibition) at 1uM” value of the first is lower: 12.4% for the first, 15.5% for the second.

Going from `COc1ccc(-c2cc(-c3cccs3)nc(OC)c2C#N)cc1OC` to `COc1ccc(CCNC(=O)/C=C/c2ccco2)cc1OC`, the “hERG current change (%, negative = inhibition) at 1uM” value falls from 24.6% to 5.95%.

Compared with `COc1ccc(CN2CCC(N3CC(C)OC(C)C3)CC2)c(OC)c1OC.O=C(O)C(=O)O` (centres unmarked), `COc1ccc(NC(=O)c2cc([N+](=O)[O-])ccc2NC(=O)CNC2CCCCC2C)c(OC)c1` (centres unmarked) is lower in “hERG current change (%, negative = inhibition) at 1uM” value: 2.62% for the first, -78.8% for the second.

First: Cc1ccc([N+](=O)[O-])cc1S(=O)(=O)Nc1ccc(O)c(Sc2ncn[nH]2)c1
Second: COc1ccc(NC(=O)c2cc([N+](=O)[O-])ccc2NC(=O)CNCc2ccccn2)c(OC)c1
The “hERG current change (%, negative = inhibition) at 1uM” value of the first is higher: 14.7% for the first, 9.51% for the second.

Going from `CCOc1ccc(CCNC(=O)/C=C/c2ccco2)cc1OCC` to `CCOc1ccc(CCNC(=O)COC(=O)/C=C/c2ccco2)cc1OCC`, the “hERG current change (%, negative = inhibition) at 1uM” value rises from -170% to 15.9%.

Compared with `COc1cc(C(=S)N2CCOCC2)cc(OC)c1OC(=O)c1ccc([N+](=O)[O-])cc1[N+](=O)[O-]`, `COc1ccc(C(=S)N2CCOCC2)cc1OC(=O)c1ccc([N+](=O)[O-])cc1[N+](=O)[O-]` is lower in “hERG current change (%, negative = inhibition) at 1uM” value: 5.28% for the first, -63.1% for the second.

First: COc1cc(NC(=O)c2cc([N+](=O)[O-])ccc2NC(=O)CNC2CCCCC2C)cc(OC)c1 (centres unmarked)
Second: COc1nc(OC)nc(N2CCC(C(=O)NCc3ccco3)CC2)n1
The “hERG current change (%, negative = inhibition) at 1uM” value of the first is higher: 17.4% for the first, -0.721% for the second.

Going from `O=C(OCC(=O)N1CCOCC1)c1ccccc1O` to `O=C(O)CC(c1cccc(O)c1)N1Cc2ccccc2C1=O` (centres unmarked), the “hERG current change (%, negative = inhibition) at 1uM” value falls from 13.6% to 12%.

First: Cn1c(=O)c2c(nc(N3CCOCC3)n2C)n(C)c1=O
Second: Cn1c(=O)c2c(nc(N3CCCC3)n2C)n(C)c1=O
The “hERG current change (%, negative = inhibition) at 1uM” value of the first is lower: -1.83% for the first, 12.6% for the second.

Going from `Cn1c(=O)c2c(ncn2CC(=O)N2CCN(c3ccc(F)cc3)CC2)n(C)c1=O` to `Cc1nc2c(C(=O)N3CCCC3)cnn2c(C)c1Cc1c(F)cccc1Cl`, the “hERG current change (%, negative = inhibition) at 1uM” value falls from -0.183% to -11.4%.

Compared with `C=Cc1ccc(COC(=O)c2cn(CC)c3nc(C)ccc3c2=O)cc1`, `O=C(NCc1ccco1)C1CCN(c2nc3ccccc3n2Cc2ccccc2F)CC1` is lower in “hERG current change (%, negative = inhibition) at 1uM” value: -21% for the first, -62.8% for the second.

In the case of `CC(C)OCP(=O)(c1ccccc1)c1ccccc1`, the “hERG current change (%, negative = inhibition) at 1uM” value is reported as 6.74%.
